These results are taken from PubChem BioAssay (NCATS).

Values joined by “and” are separate entries in the source; they are usually repeats but may differ in a detail not shown here. Identical values can stand only once. Results filed as inconclusive are left out. A structure can be active in one record and inactive in another. Active and inactive are the calls of the source. Calls come from the whole dose curve.
Potency is the fitted concentration of half-maximal effect.

The target in this assay is Cytochrome P450 1A2 (Homo sapiens) (UniProt P05177). The assay can be described thus: p450-cyp1a2 (AID 410).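 For activity change, negative = inhibition: -100% = full effect of reference inhibitor.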 The conditions noted are these: recombinant CYP1A2, luciferin-ME demethylation, luminescence; series mostly up to 57 µM; activity change, negative = inhibition: at the top concentration. The protocol: The P450 gene superfamily is involved in metabolism and the clearance of xenobiotics. This assay used human CYP1A2 to measure the demethylation of luciferin 6' methyl ether (Luciferin-ME; Promega-Glo) to luciferin. The luciferin is then measured by luminescence after the addition of a luciferase detection regeant. Luciferin-ME concentration in the assay was equal to its Km for CYP1A2.
Chain of Cytochrome P450 1A2 (Homo sapiens) (P05177 whole entry, looked up): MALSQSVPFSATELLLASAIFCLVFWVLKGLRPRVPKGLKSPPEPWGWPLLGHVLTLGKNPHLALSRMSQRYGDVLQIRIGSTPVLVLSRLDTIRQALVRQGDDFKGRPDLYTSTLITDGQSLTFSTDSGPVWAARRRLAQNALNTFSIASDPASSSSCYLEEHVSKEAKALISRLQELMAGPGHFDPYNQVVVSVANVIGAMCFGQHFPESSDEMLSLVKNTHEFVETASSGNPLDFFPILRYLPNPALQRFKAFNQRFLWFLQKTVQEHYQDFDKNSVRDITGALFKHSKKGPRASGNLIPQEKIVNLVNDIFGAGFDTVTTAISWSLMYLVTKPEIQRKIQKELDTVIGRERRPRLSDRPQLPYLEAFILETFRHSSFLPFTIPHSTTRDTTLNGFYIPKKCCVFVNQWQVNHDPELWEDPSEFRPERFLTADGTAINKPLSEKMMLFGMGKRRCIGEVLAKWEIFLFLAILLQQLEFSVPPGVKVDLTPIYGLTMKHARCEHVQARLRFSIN
NCGC Assay Protocol Summary:
Two uL of enzyme and substrate mix (final concentrations: 20nM CYP1A2, 100uM Luciferin-ME, 100mM KPO4) were dispensed into a white, solid bottom 1536-well microtiter plate. 23nL of compound was transferred by a pin tool. The plate was incubated at room temperature for 10 min. Two uL of an NADPH regeneration solution (Promega supplied reagent) was dispensed and the reaction was allowed to continue for 60 min at room temperature. Then the reaction was stopped by reconstituted detection reagent. After another 20 min of incubation the plate was read on the ViewLux (Perkin Elmer) at 60 sec exposure and 2x2 binning. This protocol was carried out with Promega-Glo reagents and further information can be found at http://www.promega.com/tbs/tb325/tb325.pdf. Data were normalized to the to AC100 inhibition (57 uM furafylline).
As for `COc1ccc(CCN(C)CCc2ccc(OC)c(OC)c2)cc1OC`, the “activity change, negative = inhibition” value was -18.9% (inactive).
Turning to `NCCCCN`, the “activity change, negative = inhibition” value is -17% (inactive).
Take `COCc1nc2c([nH]1)c(=O)n(C)c(=O)n2CC(C)C`: the Potency was 12.6 µM (active).
For `Oc1cc(O)c2c(c1)O[C@H](c1ccc(O)c(O)c1)[C@@H](O)C2`, the “activity change, negative = inhibition” value is 24.2% (inactive).
As for `CCCCCCCC/C=C\CCCCCCCC(=O)NCCc1ccc(O)c(O)c1`, the Potency was 20 µM (active).
Turning to `Cn1ccnc1`, the “activity change, negative = inhibition” value is 4.4% (inactive).
For the compound `N=C(N)SCCN`, the Potency result was “inactive and 31.6 µM (active)”.
Still for that read-out and setting: with `COc1cc(/C=C(\C#N)C(=O)c2ccc(O)c(O)c2)cc(I)c1O` the figure was 15.8 µM (active); with `CSC(=N)N`, “inactive”.
On the same count and under the same terms, as for `NC(N)=NC(N)=Nc1ccccc1`, the entry is “inactive and 31.6 µM (active)”.
In the case of `N#Cc1cc2nc(O)c(O)nc2cc1[N+](=O)[O-]`, the Potency result is “inactive and 39.8 µM (active)”.
Still for that read-out and setting: with `N#CC(C#N)=C(N)/C(C#N)=C/c1ccc(O)cc1` the figure was 3.98 µM (active); with `N#C/C(=C\c1ccc(O)c(O)c1)C(=O)NCCc1ccccc1`, 10 µM (active); with `C=C1C(=O)O[C@@H]2[C@H]3O[C@]3(C)CCC=C(C)CC[C@@H]12`, 10 µM (active).
Still for that read-out and setting: as for `COc1ccccc1N1CCN(CCCCNC(=O)c2ccc3ccccc3c2)CC1`, the figure is 20 µM (active) and inactive.
For `C/C(=C\c1ccc(C(=O)O)cc1)c1ccc2c(c1)C(C)(C)CCC2(C)C`, the “activity change, negative = inhibition” value is -10.2% (inactive).
For the compound `CC(C)(CO)Cc1cc(C(C)(C)C)c(O)c(C(C)(C)C)c1`, the Potency is 31.6 µM (active) and 25.1 µM (active).
The same measure, in the same setting: with `Cc1nc2c(OCc3ccccc3)cccn2c1CC#N` the figure was 2 µM (active) and 398 nM (active); with `CCCn1c(=O)c2[nH]c(C3CCCC3)nc2n(CCC)c1=O`, 1.26 µM (active) and 251 nM (active); with `N[C@H](C(=O)O)c1cc(O)cc(O)c1`, “inactive and 31.6 µM (active)”.
On the same count and under the same terms, as for `CCCn1c(=O)c2c(ncn2C)n(CCC)c1=O`, the figure is 7.94 µM (active).
As to `NOCC(=O)O`, the “activity change, negative = inhibition” value was -5.6% (inactive).
Still for that read-out and setting: as for `CN[C@H](CC(=O)O)C(=O)O`, the figure is -2.4% (inactive).
Same read-out and setting: as for `CC(=O)C(C)=O`, the figure is 0.6% (inactive).
Same read-out and setting: with `CCCCCCCCCCCCCCC[C@H](O)[C@H](N)CO` the figure was -4.8% (inactive).
For the compound `CCCc1c(OCCCOc2ccc(OCC(=O)O)cc2)ccc(C(C)=O)c1O`, the Potency was 31.6 µM (active).
On to `N[C@@H](CS(=O)O)C(=O)O`, for which the “activity change, negative = inhibition” value was -13.2% (inactive).
The same measure, in the same setting: with `CCN1C(=O)C=CC1=O` the figure was -11.1% (inactive).
With `O=C1Nc2ccc(I)cc2/C1=C/c1cc(Br)c(O)c(Br)c1`, the Potency is 2.51 µM (active) and 794 nM (active).
On to `COc1cc(CC(=O)O)ccc1O`, for which the “activity change, negative = inhibition” value is 0.6% (inactive).
For the compound `O=C(N[C@@H](Cc1ccccc1)C(=O)CCl)OCc1ccccc1`, the Potency was 3.16 µM (active).
Still for that read-out and setting: as for `O=C(O)c1ccccc1Nc1cccc(OCc2ccc3ccccc3n2)c1`, the figure is 12.6 µM (active) and 1 µM (active).
For the compound `Cn1c(=O)c2[nH]c(C3CCCC3)nc2n(C)c1=O`, the Potency is 12.6 µM (active).
Turning to `NC(=O)c1ccccc1`, the “activity change, negative = inhibition” value is 1.5% (inactive).
For the compound `O=C(O)c1ccccc1Nc1ccccc1`, the Potency was 15.8 µM (active).
Still for that read-out and setting: with `CC(=O)NCCc1c[nH]c2ccc(O)cc12` the figure was 15.8 µM (active).
Take `CNCCNS(=O)(=O)c1cccc2cnccc12`: the “activity change, negative = inhibition” value was -3.9% (inactive).
Take `CCCc1c(-c2ccc(O)cc2)nn(-c2ccc(O)cc2)c1-c1ccc(O)cc1`: the Potency was 15.8 µM (active) and 20 µM (active).
Same read-out and setting: as for `O=c1cc(-c2ccccc2)[nH]c2nc(Cl)ccc12`, the figure is 0.398 µM (active).
As for `O=C(O)c1cc2cc(F)ccc2[nH]1`, the “activity change, negative = inhibition” value was -10.5% (inactive).
